Bioassay records as filed in PubChem.
Compounds with a hit are over-represented: about 7.1% of the library has one in this group of screens.
ELG1 repair inh: ELG1-dependent DNA repair inhibition. HEK293T ELG1-luciferase reporter, luminescence, 16 h; DNA damage induced by 5-fluorouridine. Potency, µM (titrated, usually from 46.1 µM), most hits filed as inhibitors. 2.3% of 330,000 active; note: nearly all actives have a fitted effect of over 55% in size
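Cells (2,000 per well) received 5-fluorouridine plus test compound or DMSO and were incubated 16 hr at 37 °C, 5% CO2. Luciferase activity was read by luminescence 30 min after ONE-Glo addition; signal suppression marked inhibition of damage-induced ELG1 function.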
MCF10A rerep: induces DNA re-replication in MCF 10a normal breast cells; MCF 10A DNA re-replication, Hoechst nuclear intensity, 48 h; 2.9% of 350,000 active; Potency, µM (series often up to 46.1 µM), actives largely listed as activators; note: nearly all actives have a fitted effect of over 50% in size
A-T KAP1 phos: candidate therapy for ataxia-telangiectasia | F2112 A-T fibroblasts, KAP-1 phosphorylation AlphaLISA; neocarzinostatin DNA damage 30 min before lysis | AID 485349 | Potency, µM (series often up to 57.5 µM), most hits filed as activators | 0.19% of 320,000 active; note: nearly all actives have a fitted effect of over 45% in size
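hTERT-immortalized A-T patient fibroblasts (F2112), 500 cells/well in OPTI-MEM, 1% FBS, got compounds for 60 min, then NCS for 30 min at 37C. Lysates were then assayed for phospho-KAP-1 by AlphaLISA (anti-pKAP1 donor, anti-KAP1 acceptor beads), 6 hr at 25C.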
SW480 rereplic: induces DNA re-replication in SW480 colon adenocarcinoma cells; Potency, µM (top dose mostly 46.1 µM), most hits filed as activators; 1.8% of 340,000 active; AID 624297; SW480 DNA re-replication, Hoechst DNA content imaging, 48 h; note: nearly all actives have a fitted effect of over 55% in size
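Treated cells incubate 48 hr (37 C, 5% CO2), are stained 40 min with Hoechst, and nuclear fluorescence is enumerated; a rise in nuclei with high DNA signal marks re-replication.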
p53 reactivation: restores transcriptional activity of mutant p53. H1299 p53-A138V BP100-luciferase reporter, luminescence, 24 h. Potency, µM (series often up to 92.2 µM), most hits filed as activators. 0.063% of 320,000 active; note: nearly all actives have a fitted effect of over 45% in size
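H1299 (p53-null), stable ts p53-A138V + BP100-Luc; 1000 cells/well, Opti-MEM/10% FBS; cpd 4 pt, 1:5; 24 h, 37 deg C, 5% CO2; detection reagent 10 min RT; luminescence.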
ELG1 genotox: genotoxicity induction in ELG1-luciferase HEK293T cells; HEK293T ELG1-luciferase reporter, luminescence, 16 h; 1.3% of 330,000 active; AID 504466; Potency, µM (doses to about 46 µM), hits mostly activators; note: nearly all actives have a fitted effect of over 60% in size
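Genotoxicity was scored as increased ELG1-luciferase reporter signal, measured by ONE-Glo luminescence (30 min, room temperature). Compound or vehicle exposure of the HEK293T reporter cells lasted 16 hr at 37°C.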
Large screens that a line does not name were inactive. Calls come from the whole dose curve; as a rule, active = well fitted curve in the direction sought with a large enough effect; inconclusive = small, poorly fitted or top-dose-only effect, or another doubt; inactive = no such curve, though single readings can be large; an effect the other way counts as inactive or inconclusive.

CCCn1nc(C(=O)Nc2nc(-c3ccccn3)cs2)c2ccccc2c1=O	ELG1 repair inh 7.3µM, MCF10A rerep 23µM
CCN(CC(=O)Nc1ccccc1SC)Cc1nc2ccccc2c(=O)[nH]1	SW480 rereplic inconclusive
CC(C)C(=O)Nc1cc2c3c(c1)CCC(=O)N3CCC2	none
Clc1ccc(-c2nc(NCCCN3CCOCC3)c3ccccc3n2)cc1	ELG1 repair inh 23.1µM, SW480 rereplic inconclusive
Cc1ccc(S(=O)(=O)N2CCCCC2CCNC(=O)C(=O)NCCc2ccco2)cc1 (configuration not stated)	MCF10A rerep 3.66µM, SW480 rereplic 6.51µM
CCOCCCNC(=O)c1ccc2c(c1)ncn2-c1ccccc1OC	none
O=C(c1ccccc1)c1coc2ccc(O)c(Cl)c12	ELG1 repair inh inconclusive, p53 reactivation inconclusive, ELG1 genotox inconclusive
CC(=O)CCC(=O)O	none (no result: ELG1 repair inh, A-T KAP1 phos, p53 reactivation, ELG1 genotox)
O=c1c2ccccc2nc(/C=C/c2ccc([N+](=O)[O-])o2)n1CCCO	ELG1 repair inh 15µM, MCF10A rerep 4.5µM, SW480 rereplic 4.5µM, ELG1 genotox inconclusive
Cc1cc(-n2c(SCC(=O)Nc3ccc(Br)cc3)nc3n[nH]c(C)c3c2=N)ccc1Cl	MCF10A rerep 3.26µM, SW480 rereplic 18.4µM
CC(=O)c1cccc(NC(=O)Nc2cccnc2)c1	ELG1 repair inh 3.66µM
CC(C)c1c(C(=O)N/N=C/c2ccc(Cl)cc2Cl)nnn1-c1nonc1N	none
COCc1ccc(C(=O)Nc2cccc(S(=O)(=O)N(C)c3ccccc3)c2)cc1	ELG1 repair inh 18µM
N#C/C(=C\c1cccc(Br)c1)C(=O)N1CCCCC1	ELG1 repair inh inconclusive, MCF10A rerep 23µM, SW480 rereplic inconclusive
COc1cc(C2CC(=O)Oc3cc(C)cc(C)c32)cc(OC)c1OC (configuration not stated)	none
CCc1cc(C(=O)OC)c(NC(=O)CN2CCN(C(=O)c3ccco3)CC2)s1	ELG1 repair inh 10.3µM
CCOC(=O)C1CCCN(C(=O)c2cc3cc4ccc(OC)cc4nc3o2)C1 (configuration not stated)	none
COc1cc(C=O)c(Br)cc1OCc1ccc(C)cc1	ELG1 repair inh inconclusive, MCF10A rerep 9.2µM, SW480 rereplic inconclusive, p53 reactivation inconclusive, ELG1 genotox inconclusive
CCOC(=O)c1ccccc1N/C=C/C(=O)c1cccs1	MCF10A rerep inconclusive, p53 reactivation 16µM
O=[N+]([O-])c1c(Nc2ccccc2O)ccc2nonc12	MCF10A rerep inconclusive
Cc1c(C(=O)CN2CCCC(C)(C)C2)c2ccccc2n1C	none
Cn1cc(C(=O)[C@@H]2CCc3[nH]cnc3C2)c2ccccc21	none (no result: ELG1 repair inh, A-T KAP1 phos, p53 reactivation, ELG1 genotox)
Cc1cccc(NC(=O)c2cc(NC(=O)C3CCCCC3C(=O)O)ccc2Cl)n1 (configuration not stated)	none
CCN(C[C@H]1N[C@@](C)(C(=O)OC)[C@H]2C(=O)N(Cc3ccccc3)C(=O)[C@@H]12)C(=O)COC	ELG1 repair inh inconclusive, SW480 rereplic inconclusive
CCCn1nnnc1NCc1ccccc1OCc1ccc(F)cc1	ELG1 repair inh inconclusive, MCF10A rerep 23.1µM, SW480 rereplic inconclusive
COc1ccc(S(=O)(=O)N2CCOCC2)cc1NC(=O)Cc1c(Cl)cccc1Cl	none (no result: SW480 rereplic)
CC(=O)Nc1ccc(NS(=O)(=O)c2ccc3c(c2)oc(=O)n3C)cc1	SW480 rereplic inconclusive
c1ccc(-c2noc(C3CCCCC3)n2)nc1	ELG1 repair inh inconclusive, MCF10A rerep inconclusive, p53 reactivation inconclusive, ELG1 genotox 6.51µM
Cc1ccc(S(=O)(=O)N(Cc2cccc(F)c2)C(=O)N2CCN(C)CC2)cc1	none
Cc1onc(-c2ccccc2Cl)c1C(=O)NCc1ccccc1F	none
CCCNC(=O)c1nnsc1S(=O)(=O)c1ccc(Cl)cc1	ELG1 repair inh inconclusive, MCF10A rerep 2.31µM, SW480 rereplic 7.31µM
Cc1ccc(NC(=O)COC(=O)CN2C(=O)COc3ccccc32)cc1	none
COc1ccc(/C=N/NC(=O)CN(C)S(=O)(=O)c2ccc(NC(C)=O)cc2)cc1	none
CC(=O)N1CCN(C(=O)COC(=O)/C=C/c2ccc(C(F)(F)F)cc2)CC1	none
